In paper PMC6212833:
Whole data set: some 2,000 compounds, median “B-score” near -0.0024, cut for the highest 2% near 4. This excerpt belongs to a sample that is enriched for the highest values.

What follows are compounds tested on Balamuthia mandrillaris (ATCC PRA-291) trophozoites, axenic culture (assay: primary screen, b score). Settings: 20 µM.
Description: Screening of a clinically approved library of compounds, compiled by the Small Molecule Discovery Center (SMDC) at the UCSF, was completed at 20 µM in 0.2% DMSO. All 2,177 drugs in the library were stored as 10 mM stocks dissolved in 100% DMSO (Sigma-Aldrich) at −20°C. B. mandrillaris amoebae were resuspended in axenic medium and distributed into opaque 384-well plates (Corning) at a density of 3,000 amoebae per well using a BioMek NX liquid handler. Negative-control wells were treated with vehicle only (0.2% DMSO in axenic medium), and positive-control wells simulating total destruction of amoebae were seeded with amoeba lysate generated by 3 consecutive freeze-thaw cycles. Following 72 h of incubation, 30 µl of CellTiter Glo reagent (CTG; Promega) was added to each well. The luminescence was measured with a Promega GloMax-Multi+ plate reader at 2, 4, and 8 h after CTG addition. […] The B-score, representing a plate-based statistical approach for correcting row, column, and edge effects, was also calculated for each compound in the library (75).

Q: How did the B-score turn out when CC(C)C(=O)Nc1ccc([N+](=O)[O-])c(C(F)(F)F)c1 was run?
A: 0.258

Q: For O=C1CCCC(=O)C1C(=O)c1ccc(C(F)(F)F)cc1[N+](=O)[O-], which B-score is on record?
A: 4.46

Q: With C[C@H](CCC(=O)O)[C@H]1CCC2C3C(CC[C@@]21C)[C@@]1(C)CC[C@@H](O)C[C@H]1C[C@H]3O (stereo partly shown) as the compound, how does the B-score read?
A: 0.903

Q: For CSc1ccc2c(c1)N(CCC1CCCCN1C)c1ccccc1S2 (stereo not shown), which B-score is on record?
A: -2.17

Q: For CSc1ccc2c(c1)C(N1CCN(C)CC1)Cc1ccccc1S2 (stereo not shown), which B-score is on record?
A: 4.72

Q: Which B-score does the source give for CCSc1ccc2c(c1)N(CCCN1CCN(C)CC1)c1ccccc1S2 here?
A: 0.621

Q: With CC(C1=C(CCN(C)C)Cc2ccccc21)c1ccccn1 (stereo not shown) as the compound, how does the B-score read?
A: 0.12

Q: With CCC(CC)(CC(=O)Nc1cccc(/C=C/c2nc(C3CCC3)cs2)c1)C(=O)O as the compound, how does the B-score read?
A: -0.153

Q: For OC[C@H]1O[C@@H](n2cnc3c2NC=NC[C@H]3O)C[C@@H]1O, which B-score is on record?
A: -0.0925

Q: Nc1nc(Cl)nc2c1ncn2[C@@H]1O[C@H](CO)[C@@H](O)[C@@H]1F was tested. Which B-score did it give?
A: 4.42

Q: Which B-score does the source give for Nc1nc(Cl)nc2c1ncn2C1O[C@H](CO)[C@@H](O)[C@@H]1F (stereo partly shown) here?
A: 3.21

Q: Which B-score does the source give for Nc1nc(Cl)nc2c1ncn2[C@H]1C[C@H](O)[C@@H](CO)O1 here?
A: -1.53

Q: Which B-score does the source give for O=C(O)c1ccc(S(=O)(=O)N(Cl)Cl)cc1 here?
A: 1.61

Q: Which B-score does the source give for Cc1nc2c([nH]1)-c1ccccc1N(C(=O)c1ccc(NC(=O)c3ccccc3-c3ccccc3)cc1)CC2 here?
A: 0.432

Q: With CC1=C(/C=C/C(C)=C/C=C/C(C)=C/C(=O)O)C(C)(C)CCC1 as the compound, how does the B-score read?
A: -2.29

Q: O=C1Nc2ccc(Cl)cc2C(c2ccccc2Cl)=NC1O (stereo not shown) was tested. Which B-score did it give?
A: 0.787

Q: COc1ccc(C(=O)CC(=O)c2ccc(C(C)(C)C)cc2)cc1 was tested. Which B-score did it give?
A: 0.547

Q: With COc1ccc(C(=O)Nc2ccccc2CCC2CCCCN2C)cc1 (stereo not shown) as the compound, how does the B-score read?
A: 1.2

Q: How did the B-score turn out when COc1ccc(C(=O)N2CCCC2=O)cc1 was run?
A: 3.97

Q: With CCCCCCCCCC(=O)N[C@@H](Cc1c[nH]c2ccccc12)C(=O)N[C@@H](CC(N)=O)C(=O)N[C@@H](CC(=O)O)C(=O)N[C@@H]1C(=O)NCC(=O)N[C@@H](CCCN)C(=O)N[C@@H](CC(=O)O)C(=O)N[C@H](C)C(=O)N[C@@H](CC(=O)O)C(=O)NCC(=O)N[C@H](CO)C(=O)NC([C@@H](C)CC(=O)O)C(=O)N[C@@H](CC(=O)c2ccccc2N)C(=O)O[C@H]1C (stereo partly shown) as the compound, how does the B-score read?
A: -0.0797

Q: Which B-score does the source give for CC[C@]1(O)C[C@H]2CN(CCc3c([nH]c4ccccc34)[C@@](C(=O)OC)(c3cc4c(cc3OC)N(C)[C@H]3[C@@](O)(C(N)=O)[C@H](O)[C@]5(CC)C=CCN6CC[C@]43[C@@H]65)C2)C1 here?
A: 0.225
